Data on 29 compounds can be found in the supplement of paper PMC13380429.

The test system of experiment [1] is Vero E6 infected with SARS-CoV-2. The experiment can be described thus: morphology score (similarity to uninfected cells); higher = more like uninfected cells. Particulars: 24 h.
The test system is the same in experiment [2]. The experiment can be described thus: SARS-CoV-2 infection rate relative to infected DMSO; higher = more infection, active = 60 or less. The settings on record: 24 h.

On to `CC(=O)Nc1ncc([N+](=O)[O-])s1` [nithiamide] (10 µM), for which, in experiment [1], the morphology score stood at 0.0207. The SARS-CoV-2 infection rate in experiment [2] is 90% (inactive).
As to `Cc1cccc(C)c1NC(=O)/N=C1\CCCN1C` [xilobam] (10 µM), the morphology score in experiment [1] is 0.132. In addition, the SARS-CoV-2 infection rate in experiment [2] is 102% (inactive).
Taken in the same sequence, the figures for `Cc1cc(NCCO)nc(-c2ccc(Br)cc2)n1` (10 µM) were 0.269 and 101% (inactive).
The like results for `COc1ccc(-c2nc3cc(C4=NNC(=O)CC4C)ccc3[nH]2)cc1` (stereo not drawn) [pimobendan] (10 µM) were, in that order, 0.129 and 94% (inactive).
The like results for `CCCN(CCC)CCc1cccc2c1CC(=O)N2` [ropinirole] (10 µM) were, in that order, -0.139 and 112% (inactive).
Consider `OCc1cccnc1` [nicotinyl-alcohol-tartrate] (10 µM), for which, in experiment [1], the morphology score is -0.13. For the same compound, in experiment [2], the SARS-CoV-2 infection rate was 118% (inactive).
The like results for `CC(C)c1cccc2c(-c3ccccc3)cc(-c3ccc(-c4ccc(C(=O)O)cc4)[nH]3)nc12` (10 µM) were, in that order, 0.104 and 87.5% (inactive).
The like results for `COc1ccc(C(C)=O)c(O)c1` [paeonol] (10 µM) were, in that order, 0.0505 and 100% (inactive).
In turn, `C[C@H](CCC(=O)NCCS(=O)(=O)O)[C@H]1CC[C@H]2[C@@H]3[C@@H](O)C[C@@H]4C[C@H](O)CC[C@]4(C)[C@H]3CC[C@]12C` [ursodeoxycholyltaurine] (10 µM) showed a morphology score in experiment [1] of 0.0842. In experiment [2], the SARS-CoV-2 infection rate was 102% (inactive).
The like results for `C/C1=C/C[C@@H](/C(C)=C/c2csc(C)n2)OC(=O)C[C@H](O)C(C)(C)C(=O)[C@H](C)[C@@H](O)[C@@H](C)CCC1` [epothilone-D] (0.833333 µM) were, in that order, -0.105 and 107% (inactive).
The like results for `Ic1cc(-c2ccccc2)ncn1` [4-iodo-6-phenylpyrimidine] (10 µM) were, in that order, 0.254 and 81.5% (inactive).
Take `CNCCCOc1cc(F)c(-c2c(Cl)nc3ncnn3c2N[C@@H](C)C(F)(F)F)c(F)c1` [cevipabulin] (10 µM): the morphology score in experiment [1] is -0.0738. Moreover, in experiment [2], the SARS-CoV-2 infection rate was 92% (inactive).
Taken in the same sequence, the figures for `COC[C@H](NC(=O)c1cnc(C)s1)C(=O)N[C@@H](COC)C(=O)N[C@@H](Cc1ccccc1)C(=O)[C@@]1(C)CO1` [oprozomib] (0.833333 µM) were -0.312 and 108% (inactive).
Turning to `O=C1CCC[C@@H]2[C@H]3CCCN4CCC[C@@H](CN12)[C@@H]34` [matrine] (10 µM), the morphology score in experiment [1] came out at 0.0694. The SARS-CoV-2 infection rate in experiment [2] was 112% (inactive).
The like results for `COc1ccccc1S(=O)(=O)Nc1ccc2c(c1)CN(C)C(=O)N2` (0.833333 µM) were, in that order, -0.0409 and 108% (inactive).
`CCOC(=O)c1ccc(NC2CCCCC2)c(N)c1` [ferrostatin-1] (10 µM) registered a morphology score in experiment [1] of 0.117. For the same compound, the SARS-CoV-2 infection rate in experiment [2] was 94% (inactive).
On to `CC[C@H](/C=C/[C@@H](C)[C@H]1CC[C@H]2[C@@H]3CC=C4C[C@@H](O)CC[C@]4(C)[C@H]3CC[C@]12C)C(C)C` [Stigmasterol (Stigmasterin)] (10 µM), for which the morphology score in experiment [1] turned out to be 0.0238. Besides, the SARS-CoV-2 infection rate in experiment [2] is 116% (inactive).
As to `COc1ccc(/C=C/C(=O)O)cc1` [trans-4-methoxycinnamic-acid] (10 µM), the morphology score in experiment [1] came to 0.07. Also, in experiment [2], the SARS-CoV-2 infection rate was 106% (inactive).
The like results for `CN1CCN2c3c(cccc31)[C@@H]1CN(CCCC(=O)c3ccc(F)cc3)CC[C@@H]12` [lumateperone] (10 µM) were, in that order, 0.348 and 86% (inactive).
Taken in the same sequence, the figures for `CCCCCCCCNC(=O)/C(C#N)=C/c1cn(CCCN(C)C)c2ccccc12` [dynole-34-2] (10 µM) were 0.659 and 35.5% (active).
The like results for `O=C(NCC(=O)N1CCCCC1)Nc1ccc2nnsc2c1` (10 µM) were, in that order, -0.144 and 110% (inactive).
As to `COCC1=C(C(=O)O)N2C(=O)[C@@H](NC(=O)/C(=N\OC)c3csc(N)n3)[C@H]2SC1` [cefpodoxime] (10 µM), the morphology score in experiment [1] turned out to be 0.105. Moreover, the SARS-CoV-2 infection rate in experiment [2] was 104% (inactive).
Compound `c1ccc(CCCN2CCN(CCOC(c3ccccc3)c3ccccc3)CC2)cc1` (10 µM) yielded a morphology score in experiment [1] of 0.239. Besides, the SARS-CoV-2 infection rate in experiment [2] was 94% (inactive).
The like results for `Cc1nc(N)sc1-c1ccnc(Nc2ccc(N3CCOCC3)cc2)n1` (0.833333 µM) were, in that order, 0.443 and 93% (inactive).
On to `COc1cccc(-c2cc(NCc3ccc4c(c3)OCO4)nc(N)n2)c1` (10 µM), for which, in experiment [1], the morphology score is -0.021. Further, the SARS-CoV-2 infection rate in experiment [2] was 111% (inactive).
As to `CC(C)(C)C(=O)Oc1ccc(S(=O)(=O)Nc2ccccc2C(=O)NCC(=O)O)cc1` [sivelestat] (10 µM), the morphology score in experiment [1] stood at 0.168. Further, the SARS-CoV-2 infection rate in experiment [2] was 95% (inactive).
In turn, `CC(C)C(N)C(=O)O` (stereo in doubt) [L-valine] (10 µM) registered a morphology score in experiment [1] of 0.0236. In addition, the SARS-CoV-2 infection rate in experiment [2] is 109% (inactive).
On to `COC(=O)[C@H]1[C@H]2C[C@@H]3c4[nH]c5cc(OC)ccc5c4CCN3C[C@H]2C[C@@H](OC(=O)c2cc(OC)c(OC)c(OC)c2)[C@@H]1OC` [reserpine] (10 µM), for which the morphology score in experiment [1] turned out to be 0.127. For the same compound, the SARS-CoV-2 infection rate in experiment [2] is 110% (inactive).
`CO/N=C1\C[C@]2(C[C@@H]3C[C@@H](C/C=C(\C)C[C@@H](C)/C=C/C=C4\CO[C@@H]5[C@H](O)C(C)=C[C@@H](C(=O)O3)[C@]45O)O2)O[C@H](/C(C)=C/C(C)C)[C@H]1C` [moxidectin] (10 µM) returned a morphology score in experiment [1] of 0.272. Further, in experiment [2], the SARS-CoV-2 infection rate was 98.5% (inactive).
